# Laboratory results reported in the supplement of paper PMC8728848.
# The full list was thinned out, with the strongest signals kept by preference.
# B1: AT1G15820(2) (Arabidopsis thaliana), Q9LMQ2 (protein)
# chain: MAMAVSGAVLSGLGSSFLTGGKRGATALASGVGTGAQRVGRKTLIVAAAAAQPKKSWIPAVKGGGNFLDPEWLDGSLPGDFGFDPLGLGKDPAFLKWYREAELIHGRWAMAAVLGIFVGQAWSGVAWFEAGAQPDAIAPFSFGSLLGTQLLLMGWVESKRWVDFFNPDSQSVEWATPWSKTAENFANYTGDQGYPGGRFFDPLGLAGKNRDGVYEPDFEKLERLKLAEIKHSRLAMVAMLIFYFEAGQGKTPLGALGL
# Assays:
# Experiment in all cases: glycan array binding signal (z-score within array); higher = stronger binding
# Conditions in all cases: glycan notation: IUPAC condensed, linker removed
# [1] = biological target: Fuc(a1-2)Gal(b1-4)GlcNAc(b1-2)Man(a1-3)[Fuc(a1-2)Gal(b1-4)GlcNAc(b1-2)Man(a1-6)]Man(b1-4)GlcNAc(b1-4)[Fuc(a1-6)]GlcNAc
# In short: (§1)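 Glycan array data came from 3228 arrays in the Consortium for Functional Glycomics database, and only arrays with an available protein sequence were kept. Glycan names were put into IUPAC-condensed notation, and columns mapping to the same glycan were averaged. The binding signal is a within-array Z-score, averaged across arrays of one protein sequence run at different concentrations or buffers and across linkers. A negative Z-score can be read as non-binding.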
# [2] = biological target: Fuc(a1-2)[Gal(a1-3)]Gal(b1-3)GalNAc
# In short: as §1
# [3] = biological target: Fuc(a1-2)[Gal(a1-4)]Gal(b1-4)GlcNAc
# In short: as §1
# [4] = biological target: Fuc(a1-2)[GalNAc(a1-3)]Gal(b1-4)Glc
# In short: as §1
# [5] = biological target: Fuc(a1-2)[GalNAc(a1-3)]Gal(b1-4)[Fuc(a1-3)]GlcNAc(b1-3)GalNAc
# In short: as §1
# [6] = biological target: Fuc(a1-3)[GalNAc(b1-4)]GlcNAc
# In short: as §1
# Gal(a1-3)GalNAc = biological target: Gal(a1-3)GalNAc
# In short: as §1
# [7] = biological target: Gal(a1-3)[Gal(a1-4)]Gal(b1-4)GlcNAc
# In short: as §1
# Gal(a1-4)Gal(b1-4)Glc = biological target: Gal(a1-4)Gal(b1-4)Glc
# In short: as §1
# Gal(b1-2)Gal = biological target: Gal(b1-2)Gal
# In short: as §1
# [8] = biological target: Gal(b1-3)GalNAc(b1-4)Gal(b1-4)Glc
# In short: as §1
# Gal(b1-3)GlcNAc = biological target: Gal(b1-3)GlcNAc
# In short: as §1
# [9] = biological target: Gal(b1-3)GlcNAc(b1-2)Man(a1-3)[Gal(b1-3)GlcNAc(b1-2)Man(a1-6)]Man(b1-4)GlcNAc(b1-4)GlcNAc
# In short: as §1
# [10] = biological target: Gal(b1-3)GlcNAc(b1-3)Gal(b1-4)Glc
# In short: as §1
# [11] = biological target: Gal(b1-3)GlcNAc(b1-3)Gal(b1-4)GlcNAc(b1-3)Gal(b1-4)GlcNAc(b1-2)[Gal(b1-3)GlcNAc(b1-3)Gal(b1-4)GlcNAc(b1-3)Gal(b1-4)GlcNAc(b1-6)]Man(a1-6)[Gal(b1-3)GlcNAc(b1-3)Gal(b1-4)GlcNAc(b1-3)Gal(b1-4)GlcNAc(b1-2)Man(a1-3)]Man(b1-4)GlcNAc(b1-4)[Fuc(a1-6)]GlcNAc
# In short: as §1
# [12] = biological target: Gal(b1-3)GlcNAc(b1-6)[Gal(b1-3)]GalNAc
# In short: as §1
# [13] = biological target: Gal(b1-3)[Fuc(a1-4)]GlcNAc(b1-2)Man(a1-3)[Gal(b1-3)[Fuc(a1-4)]GlcNAc(b1-2)Man(a1-6)]Man(b1-4)GlcNAc(b1-4)[Fuc(a1-6)]GlcNAc
# In short: as §1
# [14] = biological target: Gal(b1-3)[Fuc(a1-4)]GlcNAc(b1-6)GalNAc
# In short: as §1
# [15] = biological target: Gal(b1-4)GlcNAc(b1-2)Man(a1-6)[GlcNAc(b1-2)Man(a1-3)]Man(b1-4)GlcNAc(b1-4)GlcNAc
# In short: as §1
# [16] = biological target: Gal(b1-4)GlcNAc(b1-3)Gal(b1-4)Glc
# In short: as §1
# [17] = biological target: Gal(b1-4)GlcNAc(b1-3)Gal(b1-4)GlcNAc(b1-2)Man(a1-3)[Gal(b1-4)GlcNAc(b1-3)Gal(b1-4)GlcNAc(b1-2)Man(a1-6)]Man(b1-4)GlcNAc(b1-4)GlcNAc
# In short: as §1
# [18] = biological target: Gal(b1-4)GlcNAc(b1-3)Gal(b1-4)GlcNAc(b1-3)Gal(b1-4)GlcNAc(b1-3)Gal(b1-4)GlcNAc(b1-2)Man(a1-3)[Gal(b1-4)GlcNAc(b1-3)Gal(b1-4)GlcNAc(b1-3)Gal(b1-4)GlcNAc(b1-3)Gal(b1-4)GlcNAc(b1-2)Man(a1-6)]Man(b1-4)GlcNAc(b1-4)[Fuc(a1-6)]GlcNAc
# In short: as §1
# [19] = biological target: Gal(b1-4)GlcNAc(b1-3)GalNAc
# In short: as §1
# Gal3S(b1-4)Glc6S = biological target: Gal3S(b1-4)Glc6S
# In short: as §1
# [20] = biological target: Gal3S(b1-4)[Fuc(a1-3)]Glc6S
# In short: as §1
# [21] = biological target: GalNAc(b1-3)Gal(a1-4)Gal(b1-4)GlcNAc
# In short: as §1
# GalNAc(b1-4)GlcNAc = biological target: GalNAc(b1-4)GlcNAc
# In short: as §1
# GalNAc4S6S(b1-4)GlcNAc = biological target: GalNAc4S6S(b1-4)GlcNAc
# In short: as §1
# [22] = biological target: GlcNAc(a1-3)Gal(b1-4)GlcNAc
# In short: as §1
# [23] = biological target: GlcNAc(a1-4)Gal(b1-4)GalNAc
# In short: as §1
# [24] = biological target: GlcNAc(b1-3)Gal(b1-4)GlcNAc(b1-6)[Gal(b1-3)]GalNAc
# In short: as §1
# [25] = biological target: GlcNAc(b1-4)GlcNAc(b1-4)GlcNAc
# In short: as §1
# Kdn(a2-6)Gal(b1-4)GlcNAc = biological target: Kdn(a2-6)Gal(b1-4)GlcNAc
# In short: as §1
# [26] = biological target: Man(a1-2)Man(a1-6)[Man(a1-3)]Man(a1-6)[Man(a1-2)Man(a1-2)Man(a1-3)]Man(b1-4)GlcNAc(b1-4)GlcNAc
# In short: as §1
# [27] = biological target: Neu5Ac(a2-3)Gal(b1-4)GlcNAc(b1-2)Man(a1-3)[Neu5Ac(a2-3)Gal(b1-4)GlcNAc(b1-2)Man(a1-6)]Man(b1-4)GlcNAc(b1-4)GlcNAc
# In short: as §1
# [28] = biological target: Neu5Ac(a2-3)Gal(b1-4)GlcNAc(b1-3)[Neu5Ac(a2-3)Gal(b1-4)GlcNAc(b1-6)]GalNAc
# In short: as §1
# [29] = biological target: Neu5Ac(a2-3)Gal(b1-4)GlcNAc(b1-6)GalNAc
# In short: as §1
# [30] = biological target: Neu5Ac(a2-3)Gal(b1-4)GlcNAc6S
# In short: as §1
# [31] = biological target: Neu5Ac(a2-3)[GalNAc(b1-4)]Gal(b1-4)GlcNAc
# In short: as §1
# [32] = biological target: Neu5Ac(a2-8)Neu5Ac(a2-3)Gal(b1-4)Glc
# In short: as §1
# [33] = biological target: Neu5Ac(b2-6)Gal(b1-4)GlcNAc
# In short: as §1
# [34] = biological target: Neu5Gc(b2-6)Gal(b1-4)GlcNAc
# In short: as §1
binder,measurement,setting,value
B1,glycan array binding signal (z-score),[1],-0.613
same,glycan array binding signal (z-score),[2],-0.022
same,glycan array binding signal (z-score),[3],1.93
same,glycan array binding signal (z-score),[4],-0.507
same,glycan array binding signal (z-score),[5],6.82
same,glycan array binding signal (z-score),[6],1.79
same,glycan array binding signal (z-score),Gal(a1-3)GalNAc,3.12
same,glycan array binding signal (z-score),[7],9.8
same,glycan array binding signal (z-score),Gal(a1-4)Gal(b1-4)Glc,2.16
same,glycan array binding signal (z-score),Gal(b1-2)Gal,0.453
same,glycan array binding signal (z-score),[8],2.89
same,glycan array binding signal (z-score),Gal(b1-3)GlcNAc,0.12
same,glycan array binding signal (z-score),[9],0.477
same,glycan array binding signal (z-score),[10],-0.032
same,glycan array binding signal (z-score),[11],1.41
same,glycan array binding signal (z-score),[12],0.112
same,glycan array binding signal (z-score),[13],-0.308
same,glycan array binding signal (z-score),[14],-0.229
same,glycan array binding signal (z-score),[15],0.324
same,glycan array binding signal (z-score),[16],-0.362
same,glycan array binding signal (z-score),[17],0.779
same,glycan array binding signal (z-score),[18],0.197
same,glycan array binding signal (z-score),[19],-0.445
same,glycan array binding signal (z-score),Gal3S(b1-4)Glc6S,0.421
same,glycan array binding signal (z-score),[20],1.96
same,glycan array binding signal (z-score),[21],3.99
same,glycan array binding signal (z-score),GalNAc(b1-4)GlcNAc,8.56
same,glycan array binding signal (z-score),GalNAc4S6S(b1-4)GlcNAc,-0.032
same,glycan array binding signal (z-score),[22],-0.384
same,glycan array binding signal (z-score),[23],0.069
same,glycan array binding signal (z-score),[24],-0.16
same,glycan array binding signal (z-score),[25],-0.425
same,glycan array binding signal (z-score),Kdn(a2-6)Gal(b1-4)GlcNAc,-0.581
same,glycan array binding signal (z-score),[26],-0.821
same,glycan array binding signal (z-score),[27],-0.363
same,glycan array binding signal (z-score),[28],0.172
same,glycan array binding signal (z-score),[29],-0.315
same,glycan array binding signal (z-score),[30],-0.028
same,glycan array binding signal (z-score),[31],-0.469
same,glycan array binding signal (z-score),[32],-0.326
same,glycan array binding signal (z-score),[33],-0.408
same,glycan array binding signal (z-score),[34],-0.566
